From ChEMBL document CHEMBL1157539, “Thousands of chemical starting points for antimalarial lead identification” (Nature, 2010)

System: HepG2
Test: GSK_TCMDC: Percent inhibition of human HepG2 cell line. Test compounds present at 10uM.
Type: functional

Row | SMILES | Inhibition [%]
1 | Cl.c1ccc(-c2ccc3c(Nc4ccc5[nH]ncc5c4)ccnc3c2)nc1 | 99
2 | CCNC(=O)Nc1ccc(N(C)c2ccnc(NC3CC3)n2)cc1 | 21
3 | Cc1nccn1CCNC(=O)CN1CCC2(CCC1=O)CC(=O)c1ccccc1O2 (stereo not given) | 0
4 | COc1ccc2nccc([C@@H](O)CN3CCC(NC(=O)C(=Cc4ccc(Cl)cc4Cl)c4ccc(-c5ccccc5)cc4)CC3)c2c1 | 1
5 | Fc1ccc(Nc2nnc(CNC3CCN(Cc4ccc(Cl)c(Cl)c4)CC3)[nH]2)cc1 | 18
6 | CCOc1c(N2CCN(CCCCNC(=O)c3ccc(NC(=O)c4ccc(Cl)cc4)cc3)CC2)ccc2ccccc12.Cl | 18
7 | O=C(Nc1cccc(CN2CCCN(Cc3ncc[nH]3)CC2)c1)c1ccc(-c2ccccc2)cc1.O=C(O)C(F)(F)F | 23
8 | Cc1cc(NCCC(=O)NCCOc2ccccc2)nc(NCCOc2ccccc2)n1.O=C(O)C(F)(F)F | 8
9 | Cc1c(C(=O)C2CC2CN2CCC(N3CCCC3)CC2)sc2ccccc12 (stereo not given) | 16
10 | CSc1nccc(-c2ccc3ccnc(N)c3c2)n1 | 30
11 | CC(Oc1cc(-n2cnc3ccc(NC(=O)CCN4CCCCC4)cc32)sc1C(N)=O)c1ccccc1Cl (stereo not given) | 95
12 | COc1cc2c(cc1N(C(C)C)S(=O)(=O)c1sc3ccc(Cl)cc3c1C)CCNCC2.Cl | 98
13 | CN(CCCNC(=S)NC12CC3CC(CC(C3)C1)C2)CCCNc1ccnc2cc(Cl)ccc12 | 73
14 | O=C(O)C(F)(F)F.O=S(=O)(/C=C/c1ccccc1)N(Cc1ccc(-c2ccc(CNCCc3ccccc3)cc2)cc1)CC1CCCCN1 (stereo not given) | 99
15 | Cn1nc(-c2cccc(CN[C@@H]3CCc4ccc(O)cc43)c2)c2cnc(NCCCN3CCCC3)nc21 | 9
16 | CCN1CCN(C(=O)NC(C(=O)N2CCCC(COc3ccc(Cc4ccccc4)cc3)C2)c2cccs2)C(=O)C1=O (stereo not given) | 12
17 | COc1ccc(C=Cc2cc(=N)c3ccccc3[nH]2)cc1Br | 55
18 | COc1cccc(CN(C(=O)Nc2ccccc2F)[C@H]2C[C@H]3C(=O)Nc4cc(F)ccc4C(=O)N3C2)c1 | 0
19 | N#Cc1cncc(-c2nc3c(N4CCCC(N)C4)cccc3n2CCNCc2ccccc2)c1.O=C(O)C(F)(F)F (stereo not given) | 8
20 | CCCCCCNc1cc(C)nc(NC(=N)Nc2cccc(C(F)(F)F)c2)n1 | 44

Row | SMILES | Inhibition [%]
21 | Cl.O=C(NC1CCN(CC2(c3ccc(Cl)cc3)CCCCC2)CC1)c1cc[nH]n1 | 0
22 | CC(C)c1ccc(OCC(O)CN(CCN2CCOCC2)C(=O)Nc2ccc(Br)cc2)cc1.O=C(O)C(F)(F)F (stereo not given) | 6
23 | CN(CCN(C)C(=O)NCc1ccccc1)C(=O)NCc1ccccc1 | 2
24 | CN1c2ccc([N+](=O)[O-])cc2C(C)(C)C12C=Cc1cc(Br)cc([N+](=O)[O-])c1O2 (stereo not given) | 0
25 | Nc1ccc2[nH]cc(C3CCN(CC4CCC(NC(=O)/C=C/c5ccccc5Cl)CC4)CC3)c2n1 (stereo not given) | 7
26 | COc1ccc(-c2ccc(NC(=O)c3ccc(Cl)cc3)cc2)cc1CN1CCNCC1.O=C(O)C(F)(F)F | 14
27 | N#Cc1cccc(C(=O)Nc2cccc(-c3ccc(CN4CCCC4)cc3)c2)c1.O=C(O)C(F)(F)F | 11
28 | CN(CCc1ccccc1)c1ncc(-c2cccc(CNCCC3CCCN3C)c2)cn1 (stereo not given) | 99
29 | CCCN1CCN(c2cc(NCC)c3c4c(onc24)-c2ccccc2C3=O)CC1 | 4
30 | COc1cc(CNCCCNc2cc(=O)c3ccccc3[nH]2)c2c(c1)C(C)CN2C(=O)OC(C)(C)C (stereo not given) | 0
31 | COc1cc(Nc2nccc(N3CCC(NC(=O)C4COc5ccccc5O4)C3)n2)cc(OC)c1OC (stereo not given) | 5
32 | CCN(CCNC(=O)C1CCN(c2cc(-c3cccc(C)c3)ncn2)CC1)Cc1ccccc1 | 24
33 | O=C(O)C(F)(F)F.Oc1ccc(CN2CCC(NCc3cccc4ccccc34)CC2)cc1 | 8
34 | CO/C(=C/C=C/c1cc2cc(Cl)c(Cl)cc2[nH]1)C(=O)NC1CC(C)(C)N(C)C(C)(C)C1 | 58
35 | CC1(C)[C@H]2CC[C@@H](CNc3nc(NCCc4c[nH]cn4)nc(NCc4cc(F)ccc4F)n3)[C@@H]1C2 | 0
36 | N=C(N)NC(=O)Nc1cc(Cl)c(F)c(Cl)c1 | 22
37 | COc1cccc(C(=O)Nc2sc3c(c2C(N)=O)CCCC3)c1OC | 6
38 | Cc1cc(C)n(Cc2ccc(C(=O)NCC3CCCCC3)cc2)n1 | 0
39 | O=C(O)C(F)(F)F.c1cc(CNCC2CCCO2)cc(-c2ccc(-c3nc4ccccc4[nH]3)s2)c1 (stereo not given) | 8
40 | CN(C)c1ccc(-c2ccc(C(=O)NC3CCN(Cc4ccc5c(c4)OCCO5)CC3)s2)cc1.O=C(O)C(F)(F)F | 36
